Entries with a potency or affinity are not part of this list. Calls of active or inactive are those of the source. The rule behind the calls is not given here.

Sequence of CAAX prenyl protease 2 (Homo sapiens) (Q9Y256 whole entry, looked up): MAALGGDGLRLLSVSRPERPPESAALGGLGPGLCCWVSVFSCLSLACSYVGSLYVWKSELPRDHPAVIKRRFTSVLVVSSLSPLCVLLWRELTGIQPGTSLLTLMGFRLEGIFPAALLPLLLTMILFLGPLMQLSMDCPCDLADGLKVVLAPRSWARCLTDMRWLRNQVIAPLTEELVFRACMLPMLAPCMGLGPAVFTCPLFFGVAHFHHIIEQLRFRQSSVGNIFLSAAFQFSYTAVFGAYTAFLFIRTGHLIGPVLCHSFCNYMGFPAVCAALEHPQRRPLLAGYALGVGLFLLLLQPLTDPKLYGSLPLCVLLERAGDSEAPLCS

The experiment concerns the target CAAX prenyl protease 2 (Homo sapiens) (UniProt Q9Y256). The experiment in a line: inhibition of Ras-converting CAAX protease Rce1 – biochemical, yeast membranes, quenched-peptide fluorescence, cherry-pick, dose response (AID 588849). As to conditions: yeast membrane fractions expressing human Rce1, quenched-peptide fluorescence, 4 h; series mostly up to 10 µM.
For the compound `Cc1cc2cc(C(=O)N3CCc4c([nH]c5ccccc45)C3c3ccccn3)ccc2o1` (stereo not drawn), the compound was classed as inactive.

`COc1ccc(C)cc1NC(=O)CCC(=O)Nc1ccc2nc(N3CCN(C)CC3)cc(C)c2c1`: the outcome was inactive.

As to `CCOc1ccc(-n2c(SCc3ccc([N+](=O)[O-])cc3)nnc2-c2ccc(OC)cc2)cc1`, the call was inactive.

In the case of `CCN(CC)Cc1c(O)ccc2c(=O)c(-c3ccccc3OC)coc12`, the compound was classed as inactive.

`NC(=O)CCCn1c(C(=O)c2cc(Cl)c(N)c(Cl)c2)c2ccc(C(F)(F)F)cc2[n+]1[O-]`: the compound was called inactive.

For the compound `Cc1ccccc1OC(C)C(=O)N1CCC(Cc2ccccc2)CC1` (stereo not drawn), the compound was classed as inactive.

For `CC(C)C[C@H](NC(=O)c1nc[nH]c1C(=O)N1CCNCC1)C(=O)OCc1ccccc1`, the outcome was inactive.

In the case of `CC(C)c1c(C(=O)N/N=C/c2c[nH]c3ccccc23)nnn1-c1nonc1N`, the compound was called inactive.

`Cc1cc2nn(-c3cccc4ccccc34)nc2cc1NC(=O)c1cccs1`: the call was inactive.

On to `Cc1ccc(-c2nc(Nc3ccc(N4CCOCC4)cc3)c3ccccc3n2)cc1`, for which the outcome was inactive.

`O=C1NC(c2ccc(Br)cc2)Nc2ccccc21` (stereo not drawn): the compound was called inactive.

Turning to `CCOc1ccc(-c2c(C(=O)N/N=C/c3cccs3)nnn2-c2nonc2N)cc1`, the result was inactive.

For the compound `C#CCNC(=O)C1=C[C@@H](C2CCCCC2)C[C@@H](OCc2ccc(CO)cc2)O1`, the compound was classed as inactive.

Turning to `S=c1[nH]nc(-c2ccccc2)o1`, the outcome was inactive.

Take `CCN(Cc1ccccc1)c1ccc(/C=N/N=C(N)N)cc1`: the outcome was inactive.

Turning to `CS(=O)(=O)Nc1ccccc1C(=O)NC1CC2CCC1C2` (stereo not drawn), the call was inactive.

For `Cc1nn(CCC(=O)O)c2nc(-c3cccnc3)cc(C(F)(F)F)c12`, the outcome was inactive.

For `CCC(C)(C)c1ccc(OCCCC[n+]2cccc(C)c2C)c(C(C)(C)CC)c1`, the outcome was inactive.

As for `COc1ccc(CSc2ccc(-c3nc4ccccn4c3NCc3ccccc3)cc2OC)cc1`, the result was inactive.

With `CCOC(=O)C[n+]1ccc2c([nH]c3ccccc32)c1C`, the result was inactive.

`CCCn1c(O)c(N=NC(=O)CNC(=O)Cc2ccc(OC)cc2)c2ccccc21`: the compound was called inactive.

Take `NS(=O)(=O)c1ccc(NC(=O)/C=C/c2cn(-c3ccccc3)nc2-c2cccc(Cl)c2)cc1`: the compound was classed as inactive.

On to `Cc1cc(NC(=O)c2oc3ccccc3c2C)ccc1-n1cnnn1`, for which the call was inactive.

Regarding `Cc1ccc2c(C)c(C(=O)N(Cc3ccc(F)cc3)C3CCS(=O)(=O)C3)oc2c1` (stereo not drawn), the compound was called inactive.

Regarding `O=C(c1cn(-c2ccccc2)nc1-c1cccs1)N1CCN(c2ccccc2)CC1`, the result was inactive.

For the compound `CCSCCOC(=O)C1=C(C)NC(=O)NC1c1ccccc1` (stereo not drawn), the call was inactive.

For the compound `CC(=O)Nc1ccc(Cl)cc1C1COC(=O)C1=N` (stereo not drawn), the call was inactive.

For `COC(C[C@H](O)C[C@H](O)[C@@H](C)OCc1ccccc1)OC`, the compound was called inactive.

`C/C(CC1(O)C(=O)Nc2ccccc21)=N\O` (stereo not drawn): the compound was called inactive.

Regarding `O=C(C[n+]1cc2ccccc2c2ccccc21)c1ccccc1`, the compound was called inactive.

As for `CCC1(c2ccccc2)NC(=O)N(CC(=O)Nc2ccc3c(C)cc(=O)oc3c2)C1=O` (stereo not drawn), the compound was classed as inactive.

As for `O=C(NCCc1cccnc1)c1cc(COc2ccc(F)cc2Cl)on1`, the call was inactive.

As to `COC(=O)C1CCCN1S(=O)(=O)c1ccc2ccccc2c1` (stereo not drawn), the call was inactive.

As for `CCN(CC)CCN(C(=O)c1ccc2ccccc2c1)c1nc2cc3c(cc2s1)OCO3`, the call was inactive.

On to `CCOc1ccc(N(Cc2ccc(OC)cc2)C(=O)c2ccco2)cc1`, for which the compound was called inactive.

Consider `CCn1cc(/C=C(\NC(=O)c2ccccc2F)C(=O)N2CCOCC2)c2ccccc21`, for which the outcome was inactive.

Regarding `Nc1c(C(=O)NCc2ccccc2)sc2nc(N3CCOCC3)c3c(c12)CCCC3`, the compound was classed as inactive.

For the compound `CCOC(=O)C1CCCN(C(=O)CCn2nnnc2CN2CCOCC2)C1` (stereo not drawn), the outcome was inactive.

Source of the values: PubChem BioAssay AID588849 (Broad Institute, 2011).
